# Measurements taken from article PMC7862700, “An all-to-all approach to the identification of sequence-specific readers for epigenetic DNA modifications on cytosine”.
# How the values were obtained:
# Test in all cases: DAPPL (digital affinity profiling via proximity ligation, sequencing); 10 mM Tris-HCl pH 7.5, 50 mM NaCl, 1 mM DTT, 4% glycerol, room temperature, 30 min; GST-TFs on glutathione beads, 16-mer random dsDNA library, 0.1% formaldehyde crosslink after washing; high values mean tight binding
# FEV = biological target: T1, FEV (Homo sapiens, UniProt Q99581 1-238); details: protein: recombinant; tags: N-terminal GST; dsDNA, one strand shown
# T1 sequence: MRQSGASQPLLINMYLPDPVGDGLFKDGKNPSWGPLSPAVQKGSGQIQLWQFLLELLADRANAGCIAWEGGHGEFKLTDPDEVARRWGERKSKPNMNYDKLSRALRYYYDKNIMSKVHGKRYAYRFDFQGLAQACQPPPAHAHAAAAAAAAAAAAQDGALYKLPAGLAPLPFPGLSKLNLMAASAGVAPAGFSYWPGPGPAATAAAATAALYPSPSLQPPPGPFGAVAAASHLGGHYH
# Summary of the method: (§1)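 The binding signal reported is, for every hexamer, its read frequency for a factor over its read frequency for the tag-only sample. Reads came from pools of yeast-expressed, GST-fused human transcription factors on glutathione beads, barcoded with DNA and mixed with that sample, which were incubated with 200 nmole of a random double-stranded 16-mer DNA library in Tris/NaCl/DTT/glycerol buffer at room temperature for 30 min. After washing, the pools were crosslinked with 0.1% formaldehyde, proximity-ligated with BsaI/T4 ligase for 1 h at 37 °C, PCR-amplified and sequenced on an Illumina NextSeq500.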
# ETV5 = ETV5 (Homo sapiens, UniProt P41161 1-510); details: protein: recombinant; tags: N-terminal GST; dsDNA, one strand shown
# Summary of the method: as §1
# HSF1 = HSF1 (Homo sapiens, UniProt Q00613 1-529); details: protein: recombinant; tags: N-terminal GST; chain copies: 3; dsDNA, one strand shown
# Summary of the method: as §1
# SPIC = biological target: T2, SPIC (Homo sapiens, UniProt Q8N5J4 1-248); details: protein: recombinant; tags: N-terminal GST; dsDNA, one strand shown
# T2 sequence: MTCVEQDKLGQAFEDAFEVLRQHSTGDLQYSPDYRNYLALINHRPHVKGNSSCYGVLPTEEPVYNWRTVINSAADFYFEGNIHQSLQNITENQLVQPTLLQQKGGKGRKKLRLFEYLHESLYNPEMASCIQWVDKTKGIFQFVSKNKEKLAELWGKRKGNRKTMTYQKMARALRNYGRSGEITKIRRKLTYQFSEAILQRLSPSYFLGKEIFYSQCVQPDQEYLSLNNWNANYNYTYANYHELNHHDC
# Summary of the method: as §1
# ELF4 = ELF4 (Homo sapiens, UniProt Q99607 1-663); details: protein: recombinant; tags: N-terminal GST; dsDNA, one strand shown
# Summary of the method: as §1
# ELK4 = biological target: T3, ELK4 (Homo sapiens, UniProt P28324-2 1-405); details: protein: recombinant; tags: N-terminal GST; dsDNA, one strand shown
# T3 sequence: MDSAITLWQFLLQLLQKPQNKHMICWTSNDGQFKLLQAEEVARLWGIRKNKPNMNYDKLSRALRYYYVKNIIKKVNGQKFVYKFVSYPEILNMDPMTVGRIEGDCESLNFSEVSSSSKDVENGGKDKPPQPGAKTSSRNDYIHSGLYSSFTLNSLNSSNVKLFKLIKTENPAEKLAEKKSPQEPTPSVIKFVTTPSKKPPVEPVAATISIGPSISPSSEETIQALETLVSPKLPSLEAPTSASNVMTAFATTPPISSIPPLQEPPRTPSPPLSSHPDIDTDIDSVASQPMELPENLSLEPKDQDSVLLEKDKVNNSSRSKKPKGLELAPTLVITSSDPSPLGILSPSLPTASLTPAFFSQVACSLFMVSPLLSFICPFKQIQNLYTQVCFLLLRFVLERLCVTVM
# Summary of the method: as §1
# ELF3 = biological target: T4, ELF3 (Homo sapiens, UniProt P78545 1-371); details: protein: recombinant; tags: N-terminal GST; dsDNA, one strand shown
# T4 sequence: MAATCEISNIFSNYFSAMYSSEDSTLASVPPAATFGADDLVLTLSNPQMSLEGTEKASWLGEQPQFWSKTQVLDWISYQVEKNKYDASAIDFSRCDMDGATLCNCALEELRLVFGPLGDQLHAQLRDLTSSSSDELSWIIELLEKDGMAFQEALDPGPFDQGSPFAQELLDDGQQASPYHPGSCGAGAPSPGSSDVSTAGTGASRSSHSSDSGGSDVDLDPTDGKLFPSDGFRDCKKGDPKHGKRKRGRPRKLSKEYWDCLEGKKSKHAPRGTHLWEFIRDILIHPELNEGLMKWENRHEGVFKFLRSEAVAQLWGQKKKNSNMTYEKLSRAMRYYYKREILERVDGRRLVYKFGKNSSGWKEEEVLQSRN
# Summary of the method: as §1
# CRX = CRX (Homo sapiens, UniProt O43186 1-299); details: protein: recombinant; tags: N-terminal GST; dsDNA, one strand shown
# Summary of the method: as §1
# ETV1 = ETV1 (Homo sapiens, UniProt P50549 1-477); details: protein: recombinant; tags: N-terminal GST; dsDNA, one strand shown
# Summary of the method: as §1
# ERF = biological target: T5, ERF (Homo sapiens, UniProt P50548 1-548); details: protein: recombinant; tags: N-terminal GST; dsDNA, one strand shown
# T5 sequence: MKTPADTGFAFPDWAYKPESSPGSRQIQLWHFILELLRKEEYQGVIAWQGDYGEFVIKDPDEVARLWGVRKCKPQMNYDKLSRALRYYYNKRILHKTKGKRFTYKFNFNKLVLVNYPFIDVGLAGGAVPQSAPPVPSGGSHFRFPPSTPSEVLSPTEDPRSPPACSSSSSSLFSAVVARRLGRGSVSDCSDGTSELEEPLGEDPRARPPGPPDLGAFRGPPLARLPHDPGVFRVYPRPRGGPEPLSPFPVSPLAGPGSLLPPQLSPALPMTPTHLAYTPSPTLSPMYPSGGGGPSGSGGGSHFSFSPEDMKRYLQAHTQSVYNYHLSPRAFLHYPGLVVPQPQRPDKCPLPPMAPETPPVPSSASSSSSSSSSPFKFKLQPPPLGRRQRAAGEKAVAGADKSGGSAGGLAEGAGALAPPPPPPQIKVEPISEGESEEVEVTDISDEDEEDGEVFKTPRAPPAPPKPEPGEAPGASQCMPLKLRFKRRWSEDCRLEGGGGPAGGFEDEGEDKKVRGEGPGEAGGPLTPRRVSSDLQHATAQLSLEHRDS
# Summary of the method: as §1
# ETV3L = biological target: T6, ETV3L (Homo sapiens, UniProt Q6ZN32 1-361); details: protein: recombinant; tags: N-terminal GST; dsDNA, one strand shown
# T6 sequence: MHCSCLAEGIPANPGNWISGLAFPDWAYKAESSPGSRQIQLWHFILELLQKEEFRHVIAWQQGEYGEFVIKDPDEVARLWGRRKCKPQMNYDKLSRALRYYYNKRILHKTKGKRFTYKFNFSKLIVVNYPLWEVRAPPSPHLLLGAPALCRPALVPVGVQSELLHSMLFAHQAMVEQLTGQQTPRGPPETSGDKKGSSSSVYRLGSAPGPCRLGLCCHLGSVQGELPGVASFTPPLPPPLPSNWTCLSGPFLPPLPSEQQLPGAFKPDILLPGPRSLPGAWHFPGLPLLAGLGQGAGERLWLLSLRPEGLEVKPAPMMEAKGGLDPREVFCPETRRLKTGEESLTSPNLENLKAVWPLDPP
# Summary of the method: as §1
# ETS2 = biological target: T7, ETS2 (Homo sapiens, UniProt P15036 1-469); details: protein: recombinant; tags: N-terminal GST; dsDNA, one strand shown
# T7 sequence: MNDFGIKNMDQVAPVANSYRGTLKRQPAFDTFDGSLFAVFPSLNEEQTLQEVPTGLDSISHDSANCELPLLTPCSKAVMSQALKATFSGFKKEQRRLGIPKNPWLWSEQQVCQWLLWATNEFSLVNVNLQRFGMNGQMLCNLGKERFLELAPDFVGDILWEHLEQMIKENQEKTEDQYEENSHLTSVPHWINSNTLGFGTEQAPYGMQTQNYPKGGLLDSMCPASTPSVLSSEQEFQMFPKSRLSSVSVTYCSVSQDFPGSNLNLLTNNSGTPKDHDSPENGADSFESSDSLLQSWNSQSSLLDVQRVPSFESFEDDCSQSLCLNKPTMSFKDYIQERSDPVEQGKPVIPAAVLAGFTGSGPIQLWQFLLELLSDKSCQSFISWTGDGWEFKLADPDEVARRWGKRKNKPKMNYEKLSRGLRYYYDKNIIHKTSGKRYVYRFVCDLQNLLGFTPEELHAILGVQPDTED
# Summary of the method: as §1
# SPDEF = biological target: T8, SPDEF (Homo sapiens, UniProt O95238 1-335); details: protein: recombinant; tags: N-terminal GST; dsDNA, one strand shown
# T8 sequence: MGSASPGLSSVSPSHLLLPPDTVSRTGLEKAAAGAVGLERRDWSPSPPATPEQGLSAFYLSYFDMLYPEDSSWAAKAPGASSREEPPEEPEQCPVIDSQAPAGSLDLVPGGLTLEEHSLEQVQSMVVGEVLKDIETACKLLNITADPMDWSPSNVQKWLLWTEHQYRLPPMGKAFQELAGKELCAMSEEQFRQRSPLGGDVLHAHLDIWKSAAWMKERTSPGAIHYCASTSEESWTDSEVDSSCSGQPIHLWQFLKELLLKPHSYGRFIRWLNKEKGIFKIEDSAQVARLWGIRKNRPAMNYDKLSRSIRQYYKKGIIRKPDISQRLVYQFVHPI
# Summary of the method: as §1
# ETV7 = biological target: T9, ETV7 (Homo sapiens, UniProt Q9Y603 1-341); details: protein: recombinant; tags: N-terminal GST; dsDNA, one strand shown
# T9 sequence: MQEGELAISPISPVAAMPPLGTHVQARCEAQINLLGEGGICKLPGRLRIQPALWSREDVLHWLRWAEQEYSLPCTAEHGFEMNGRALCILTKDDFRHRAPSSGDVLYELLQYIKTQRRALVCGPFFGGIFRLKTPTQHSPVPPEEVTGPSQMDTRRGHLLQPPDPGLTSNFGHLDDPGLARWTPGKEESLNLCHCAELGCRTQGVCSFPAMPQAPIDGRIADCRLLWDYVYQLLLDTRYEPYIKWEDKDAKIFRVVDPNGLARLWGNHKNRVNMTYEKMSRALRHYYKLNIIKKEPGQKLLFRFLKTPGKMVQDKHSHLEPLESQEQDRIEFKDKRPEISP
# Summary of the method: as §1
# ELF5 = biological target: T10, ELF5 (Homo sapiens, UniProt Q9UKW6-2 1-255); details: protein: recombinant; tags: N-terminal GST; dsDNA, one strand shown
# T10 sequence: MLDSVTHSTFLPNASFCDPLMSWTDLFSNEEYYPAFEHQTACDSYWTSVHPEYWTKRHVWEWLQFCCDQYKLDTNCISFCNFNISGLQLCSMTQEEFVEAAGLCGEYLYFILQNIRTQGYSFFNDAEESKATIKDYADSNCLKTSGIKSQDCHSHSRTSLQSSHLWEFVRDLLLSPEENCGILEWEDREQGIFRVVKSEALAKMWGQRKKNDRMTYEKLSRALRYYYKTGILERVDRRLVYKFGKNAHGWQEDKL
# Summary of the method: as §1
# ETV3 = biological target: T11, ETV3 (Homo sapiens, UniProt P41162-2 1-143); details: protein: recombinant; tags: N-terminal GST; dsDNA, one strand shown
# T11 sequence: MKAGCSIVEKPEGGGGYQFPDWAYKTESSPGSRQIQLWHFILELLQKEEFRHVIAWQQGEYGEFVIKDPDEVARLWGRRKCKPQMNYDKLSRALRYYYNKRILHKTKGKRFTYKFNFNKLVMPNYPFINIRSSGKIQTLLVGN
# Summary of the method: as §1
# ETV6 = ETV6 (Homo sapiens, UniProt P41212 1-452); details: protein: recombinant; tags: N-terminal GST; dsDNA, one strand shown
# Summary of the method: as §1
# HSF1, sequence (Q00613 whole entry): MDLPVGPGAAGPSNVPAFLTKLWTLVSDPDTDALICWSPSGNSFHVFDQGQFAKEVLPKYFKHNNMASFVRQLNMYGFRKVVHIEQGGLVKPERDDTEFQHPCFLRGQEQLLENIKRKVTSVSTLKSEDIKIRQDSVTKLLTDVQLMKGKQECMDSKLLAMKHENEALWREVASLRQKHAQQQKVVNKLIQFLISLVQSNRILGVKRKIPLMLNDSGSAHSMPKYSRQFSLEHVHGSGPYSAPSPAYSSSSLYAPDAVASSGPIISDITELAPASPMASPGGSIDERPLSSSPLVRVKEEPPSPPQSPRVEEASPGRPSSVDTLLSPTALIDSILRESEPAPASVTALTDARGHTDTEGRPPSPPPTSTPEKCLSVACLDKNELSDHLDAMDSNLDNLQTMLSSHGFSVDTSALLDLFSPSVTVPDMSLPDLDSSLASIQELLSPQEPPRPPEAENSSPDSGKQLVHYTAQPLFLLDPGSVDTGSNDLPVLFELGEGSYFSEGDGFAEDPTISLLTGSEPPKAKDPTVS
# ETV5, sequence (P41161 whole entry): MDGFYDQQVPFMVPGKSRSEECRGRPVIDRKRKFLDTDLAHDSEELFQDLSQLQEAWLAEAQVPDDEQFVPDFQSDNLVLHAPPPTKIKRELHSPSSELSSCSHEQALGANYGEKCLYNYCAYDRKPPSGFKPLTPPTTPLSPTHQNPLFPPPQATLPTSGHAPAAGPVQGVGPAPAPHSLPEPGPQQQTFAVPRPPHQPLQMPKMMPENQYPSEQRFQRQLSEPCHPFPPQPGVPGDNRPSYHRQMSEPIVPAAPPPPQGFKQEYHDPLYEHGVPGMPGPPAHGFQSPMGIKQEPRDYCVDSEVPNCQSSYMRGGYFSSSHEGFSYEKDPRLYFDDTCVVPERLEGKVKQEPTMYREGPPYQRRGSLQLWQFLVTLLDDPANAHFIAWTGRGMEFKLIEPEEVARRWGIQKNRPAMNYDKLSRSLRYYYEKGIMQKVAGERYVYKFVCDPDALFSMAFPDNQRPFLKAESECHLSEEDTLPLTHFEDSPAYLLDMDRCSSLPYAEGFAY
# CRX, sequence (O43186 whole entry): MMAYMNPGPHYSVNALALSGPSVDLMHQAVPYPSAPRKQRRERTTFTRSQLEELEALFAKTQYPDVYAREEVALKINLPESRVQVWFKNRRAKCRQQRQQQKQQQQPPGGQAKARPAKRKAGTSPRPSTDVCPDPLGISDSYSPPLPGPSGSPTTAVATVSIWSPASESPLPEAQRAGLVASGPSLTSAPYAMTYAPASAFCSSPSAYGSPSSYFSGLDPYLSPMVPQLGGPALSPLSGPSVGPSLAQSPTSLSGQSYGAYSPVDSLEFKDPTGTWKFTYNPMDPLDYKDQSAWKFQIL
# ETV6, sequence (P41212 whole entry): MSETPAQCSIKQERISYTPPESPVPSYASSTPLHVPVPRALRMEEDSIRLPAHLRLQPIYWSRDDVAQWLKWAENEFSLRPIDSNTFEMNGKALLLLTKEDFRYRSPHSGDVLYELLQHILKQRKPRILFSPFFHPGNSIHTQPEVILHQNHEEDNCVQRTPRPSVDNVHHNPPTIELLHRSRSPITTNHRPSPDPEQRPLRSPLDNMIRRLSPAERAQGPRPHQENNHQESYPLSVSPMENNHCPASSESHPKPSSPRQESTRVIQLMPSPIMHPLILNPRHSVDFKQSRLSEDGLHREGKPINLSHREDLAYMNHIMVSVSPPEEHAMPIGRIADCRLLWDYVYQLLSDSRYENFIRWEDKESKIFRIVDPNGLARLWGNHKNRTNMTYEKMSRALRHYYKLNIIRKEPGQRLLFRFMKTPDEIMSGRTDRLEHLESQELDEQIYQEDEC
# ETV1, sequence (P50549 whole entry): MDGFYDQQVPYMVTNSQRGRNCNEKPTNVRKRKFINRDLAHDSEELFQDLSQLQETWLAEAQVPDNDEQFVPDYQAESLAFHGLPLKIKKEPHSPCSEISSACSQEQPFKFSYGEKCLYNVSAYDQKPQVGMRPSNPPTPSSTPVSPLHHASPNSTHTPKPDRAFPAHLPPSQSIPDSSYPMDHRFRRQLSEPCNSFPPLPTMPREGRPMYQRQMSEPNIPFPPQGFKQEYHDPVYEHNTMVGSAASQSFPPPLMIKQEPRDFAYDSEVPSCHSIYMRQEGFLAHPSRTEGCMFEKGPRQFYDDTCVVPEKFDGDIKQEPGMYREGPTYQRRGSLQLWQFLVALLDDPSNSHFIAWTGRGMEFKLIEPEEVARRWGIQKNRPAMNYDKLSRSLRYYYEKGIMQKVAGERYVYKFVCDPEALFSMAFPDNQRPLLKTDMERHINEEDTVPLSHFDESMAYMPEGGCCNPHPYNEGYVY
# ELF4, sequence (Q99607 whole entry): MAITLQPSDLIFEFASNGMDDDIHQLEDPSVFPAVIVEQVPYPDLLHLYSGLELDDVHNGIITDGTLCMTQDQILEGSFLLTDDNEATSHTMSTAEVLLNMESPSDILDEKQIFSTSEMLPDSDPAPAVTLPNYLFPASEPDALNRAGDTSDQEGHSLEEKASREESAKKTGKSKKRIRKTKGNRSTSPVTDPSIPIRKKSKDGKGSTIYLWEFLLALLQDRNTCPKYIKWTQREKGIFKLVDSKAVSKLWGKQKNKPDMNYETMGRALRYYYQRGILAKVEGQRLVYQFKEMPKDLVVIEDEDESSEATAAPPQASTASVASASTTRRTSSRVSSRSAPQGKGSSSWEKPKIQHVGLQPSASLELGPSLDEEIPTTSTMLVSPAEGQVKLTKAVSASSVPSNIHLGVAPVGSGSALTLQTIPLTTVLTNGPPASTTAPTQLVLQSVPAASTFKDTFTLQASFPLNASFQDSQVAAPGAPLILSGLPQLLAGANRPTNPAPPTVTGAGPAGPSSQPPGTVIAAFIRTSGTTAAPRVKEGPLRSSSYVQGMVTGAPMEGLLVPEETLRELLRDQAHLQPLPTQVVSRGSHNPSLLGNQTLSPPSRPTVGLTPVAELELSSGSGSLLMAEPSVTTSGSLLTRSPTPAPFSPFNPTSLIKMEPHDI
sequence,measurement,setting,value
AAGCGC,binding signal,FEV,"1.14 fold enrichment (6-mer frequency, TF over GST control)"
same,binding signal,ETV5,"1.09 fold enrichment (6-mer frequency, TF over GST control)"
same,binding signal,HSF1,"1.08 fold enrichment (6-mer frequency, TF over GST control)"
same,binding signal,SPIC,"1.14 fold enrichment (6-mer frequency, TF over GST control)"
same,binding signal,ELF4,"1.12 fold enrichment (6-mer frequency, TF over GST control)"
same,binding signal,ELK4,"1.2 fold enrichment (6-mer frequency, TF over GST control)"
same,binding signal,ELF3,"1.16 fold enrichment (6-mer frequency, TF over GST control)"
same,binding signal,CRX,"1.27 fold enrichment (6-mer frequency, TF over GST control)"
same,binding signal,ETV1,"1.09 fold enrichment (6-mer frequency, TF over GST control)"
same,binding signal,ERF,"1.1 fold enrichment (6-mer frequency, TF over GST control)"
same,binding signal,ETV3L,"1.13 fold enrichment (6-mer frequency, TF over GST control)"
same,binding signal,ETS2,"1.22 fold enrichment (6-mer frequency, TF over GST control)"
same,binding signal,SPDEF,"1.03 fold enrichment (6-mer frequency, TF over GST control)"
same,binding signal,ETV7,"1.11 fold enrichment (6-mer frequency, TF over GST control)"
same,binding signal,ELF5,"1.13 fold enrichment (6-mer frequency, TF over GST control)"
same,binding signal,ETV3,"1.29 fold enrichment (6-mer frequency, TF over GST control)"
same,binding signal,ETV6,"1.15 fold enrichment (6-mer frequency, TF over GST control)"
